Experiment [1] is described as follows: S16 Schwann cell viability assay (CellTiter-Glo assay) (AID 624031).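 Also: native untransfected S16 rat Schwann cells; cellular ATP luminescence as a viability measure; nearly all actives have a fitted effect of over 70% in size.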 A digest of the protocol:
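Rat S16 Schwann cells without reporter constructs received compound or DMSO for 24 h at 37 °C under 5% CO2. Cellular ATP was then quantified by CellTiter-Glo luminescence, with vehicle wells defined as 0% activity and cell-free wells as reference.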
Background: In ATP-based viability assays light output follows the ATP content of the culture.

Experiment [2] in a line: S16 Schwann cell PMP22 intronic element beta-lactamase assay (AID 624044; calls by dose curve; also: nearly all actives have a fitted effect of over 15% in size). A digest of the protocol:
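Beta-lactamase reporter under a PMP22 intronic regulatory element in stable S16 rat Schwann cells; 24 h compound exposure. 460 nm blue signal normalized between DMSO (0%) and potassium clavulanate, with 535 nm FRET tracking viability; curves classed by r2 and response.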

Another experiment concerns 3D7. The experiment is described as follows: qHTS profiling for inhibitors of Plasmodium falciparum proliferation (AID 504749). Also: nearly all actives have a fitted effect of over 60% in size. Also: potency is read from the fitted curve at half-maximal effect. Conditions: P. falciparum in erythrocytes, SYBR Green DNA, 72 h; series mostly up to 12.8 µM. The method, boiled down:
(§1)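 SYBR Green fluorescence of parasite DNA, read after lysis and overnight dark incubation, measured growth over 72 h in erythrocyte culture at 0.3% parasitemia and 2.5% hematocrit. Data normalised to DMSO and 0.29 uM artemisinin, with plate-drift correction.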

The subject of another experiment is AS120. The experiment is described as above. As to conditions: P. falciparum in erythrocytes, SYBR Green DNA, 72 h; series mostly up to 12.8 µM. The method, boiled down:
as §1

Another experiment deals with ATS189. The experiment is described as above. As to conditions: P. falciparum in erythrocytes, SYBR Green DNA, 72 h; series mostly up to 12.8 µM. The method, boiled down: as §1
For another experiment, the system named is CP185. The description is as above. As to conditions: P. falciparum in erythrocytes, SYBR Green DNA, 72 h; series mostly up to 12.8 µM. A digest of the protocol: as §1
The subject of a further experiment is CP191. Described as above. Conditions: P. falciparum in erythrocytes, SYBR Green DNA, 72 h; series mostly up to 12.8 µM. The method, boiled down:
as §1

The subject of the next experiment is CP237. The experiment is described as above. Conditions: P. falciparum in erythrocytes, SYBR Green DNA, 72 h; series mostly up to 12.8 µM. The method, boiled down:
as §1

The test system of another experiment is CP247. The description is as above. Conditions: P. falciparum in erythrocytes, SYBR Green DNA, 72 h; series mostly up to 12.8 µM. A digest of the protocol:
as §1

Another experiment has as its system CP256. Described as above. Conditions: P. falciparum in erythrocytes, SYBR Green DNA, 72 h; series mostly up to 12.8 µM. The method, boiled down:
as §1

In another experiment the test system is CP297. Described as above. Conditions: P. falciparum in erythrocytes, SYBR Green DNA, 72 h; series mostly up to 12.8 µM. A digest of the protocol:
as §1

The test system of another experiment is CP315. The experiment is described as above. As to conditions: P. falciparum in erythrocytes, SYBR Green DNA, 72 h; series mostly up to 12.8 µM. A digest of the protocol: as §1
The next experiment deals with CP329. The description is as above. As to conditions: P. falciparum in erythrocytes, SYBR Green DNA, 72 h; series mostly up to 12.8 µM. The method, boiled down: as §1
The test system of a further experiment is ECU. The experiment is described as above. Conditions: P. falciparum in erythrocytes, SYBR Green DNA, 72 h; series mostly up to 12.8 µM. The method, boiled down: as §1
For the next experiment, the system named is JCK. The description is as above. As to conditions: P. falciparum in erythrocytes, SYBR Green DNA, 72 h; series mostly up to 12.8 µM. The method, boiled down: as §1
For another experiment, the system named is N140. The experiment is described as above. As to conditions: P. falciparum in erythrocytes, SYBR Green DNA, 72 h; series mostly up to 12.8 µM. A digest of the protocol:
as §1

For a further experiment, the system named is PAD. Described as above. As to conditions: P. falciparum in erythrocytes, SYBR Green DNA, 72 h; series mostly up to 12.8 µM. The method, boiled down: as §1
The subject of a further experiment is PC49. Described as above. Conditions: P. falciparum in erythrocytes, SYBR Green DNA, 72 h; series mostly up to 12.8 µM. A digest of the protocol: as §1
A further experiment deals with TAB113. The description is as above. As to conditions: P. falciparum in erythrocytes, SYBR Green DNA, 72 h; series mostly up to 12.8 µM. A digest of the protocol:
as §1

The test system of the next experiment is W2. The experiment is described as above. As to conditions: P. falciparum in erythrocytes, SYBR Green DNA, 72 h; series mostly up to 12.8 µM. The method, boiled down:
as §1

Each structure is given as a SMILES string. Results filed as inconclusive are left out. The source made the active and inactive calls. Unless noted, calls follow the shape of the dose curve; as a rule, active = well fitted curve in the direction sought with a large enough effect; inconclusive = small, poorly fitted or top-dose-only effect, or another doubt; inactive = no such curve, though single readings can be large; an effect the other way counts as inactive or inconclusive.

`CC(C)(C)NC(=O)[C@@H]1CC[C@@H]2[C@@H]3CC[C@@H]4NC(=O)C=C[C@@]4(C)[C@H]3CC[C@]21C`: the molecule was classed as inactive in experiment [1]. Moreover, the Potency entry (in experiment [2]; in the experiment with 3D7; in the experiment on AS120; in the experiment with ATS189; in the experiment on CP185; with CP191) was “inactive” in each case. Moreover, the Potency result in the experiment on CP237, in the experiment on CP247, in the experiment with CP256, in the experiment with CP297, with CP315 and with CP329 was “inactive” throughout. The Potency entry in the experiment on ECU, with JCK, with N140, with PAD, in the experiment with PC49 and with TAB113 was “inactive” throughout. In addition, the Potency result with W2 is “inactive”.

As for `CCCC(=O)Nc1ccc(OC[C@@H](O)CNC(C)C)c(C(C)=O)c1`, the result in [1] was inactive. Also, the Potency entry in experiment [2] was “inactive”.

For `CCN(CCCCOC(=O)c1ccc(OC)c(OC)c1)[C@@H](C)Cc1ccc(OC)cc1`, the outcome in experiment [1] was inactive. Moreover, the Potency result (in [2]; with 3D7; with AS120; with ATS189; in the experiment with CP237; in the experiment on CP247) was “inactive” throughout. In addition, the Potency entry in the experiment on CP256, in the experiment on CP297, with CP315, in the experiment on ECU, in the experiment with JCK and in the experiment on N140 was “inactive” throughout. For the same molecule, the Potency result with PAD, in the experiment with PC49 and in the experiment on TAB113 was “inactive” each time.

`Cc1ccsc1/C=C\C1=NCCCN1C`: the outcome in experiment [1] was inactive. Further, the Potency entry (in experiment [2]; in the experiment on 3D7; in the experiment on AS120; with ATS189; in the experiment with CP185; in the experiment on CP191) was “inactive” each time. Moreover, the Potency entry in the experiment with CP237, in the experiment with CP247, with CP256, with CP297, in the experiment on CP315 and with CP329 was “inactive” in each case. Besides, the Potency result with ECU, with JCK, in the experiment with N140, with PAD, in the experiment on PC49 and with TAB113 was “inactive” throughout. For the same molecule, in the experiment with W2, the Potency result was “inactive”.

On to `c1ccc2c(c1)CCC[C@@H]2C1=NCCN1`, for which the outcome in experiment [1] was inactive. The Potency result in the experiment on 3D7, in the experiment on AS120, in the experiment on ATS189, in the experiment with CP185, in the experiment with CP191 and with CP237 was “inactive” each time. Besides, the Potency entry in the experiment on CP247, with CP256, in the experiment on CP297, in the experiment on CP315, in the experiment on CP329 and in the experiment on ECU was “inactive” each time. The Potency entry in the experiment on JCK, with N140, in the experiment with PAD, in the experiment with PC49, in the experiment with TAB113 and with W2 was “inactive” throughout.

Take `Clc1ccc([C@H](Cn2ccnc2)OCc2c(Cl)cccc2Cl)c(Cl)c1`: the outcome in [1] was inactive. For the same molecule, the Potency result in experiment [2] is “inactive”. Also, the Potency is 2.51 µM (active) in the experiment on 3D7; 1.26 µM (active) in the experiment with AS120; 3.98 µM (active) in the experiment with ATS189; 3.16 µM (active) in the experiment with CP191; 3.16 µM (active) in the experiment on CP237; 3.16 µM (active) in the experiment on CP247. Further, the Potency in the experiment with ECU is 1.78 µM (active); in the experiment with N140, 3.16 µM (active); with PAD, 3.55 µM (active); in the experiment with TAB113 it was 3.98 µM (active); with W2, 2.03 µM (active).

As for `CN(C)CCn1nnnc1SCC1=C(C(=O)O)N2C(=O)[C@@H](NC(=O)Cc3csc(N)n3)[C@@H]2SC1`, the molecule was called inactive in experiment [1]. The Potency result (in experiment [2]; in the experiment on 3D7; with AS120; in the experiment with CP185; in the experiment on CP237; with CP247) was “inactive” in each case. In addition, the Potency result in the experiment with CP256, with CP297, in the experiment with CP315, with CP329 and with PC49 was “inactive” throughout. For the same molecule, in the experiment on W2, the Potency was 6.42 µM (active).

Take `C#C[C@]1(O)CC[C@@H]2[C@H]3CCC4=CCCC[C@@H]4[C@@H]3CC[C@@]21C`: the outcome in [1] was inactive. Besides, the Potency entry (in experiment [2]; with 3D7; in the experiment on AS120; in the experiment with ATS189; in the experiment with CP185; in the experiment on CP191) was “inactive” each time. For the same molecule, the Potency entry in the experiment on CP237, in the experiment with CP247, in the experiment with CP256, in the experiment with CP297, in the experiment on CP315 and with CP329 was “inactive” in each case. The Potency result in the experiment with ECU, in the experiment with JCK, in the experiment with N140, with PAD, in the experiment on PC49 and in the experiment with TAB113 was “inactive” each time. For the same molecule, the Potency entry in the experiment on W2 is “inactive”.

For `CN1CCN([C@@H](c2ccccc2)c2ccc(Cl)cc2)CC1`, the Potency entry (in [2]; in the experiment on 3D7; in the experiment on CP185; in the experiment on CP191; in the experiment with CP237; in the experiment on CP247) was “inactive” throughout. Moreover, the Potency result in the experiment with CP297, in the experiment with CP315, in the experiment on CP329, in the experiment on ECU, in the experiment with JCK and with N140 was “inactive” throughout. For the same molecule, the Potency result in the experiment with PC49 is “inactive”. For the same molecule, the Potency with CP256 was 3.55 µM (active); in the experiment with W2, 2.03 µM (active).

Consider `CN1CCC[C@@H](CC2c3ccccc3Sc3ccccc32)C1`, for which the Potency result (in experiment [2]; with ATS189; with CP185; with CP191; with CP247; in the experiment on CP256) was “inactive” in each case. The Potency result in the experiment on CP297, in the experiment on CP315, in the experiment on CP329, with ECU, in the experiment with PAD and in the experiment with PC49 was “inactive” in each case. Moreover, in the experiment on TAB113, the Potency entry was “inactive”. The Potency with W2 was 1.44 µM (active).

Source of the values: PubChem BioAssay (NCATS).
